Only some compounds are listed: those with a hit (about 8.1% of all), similar ones and a draw of the others.
Epigenetic derep – epigenetic control regulation, reporter derepression | murine LDR cells, GFP reporter derepression, 30 h | Potency, µM (series often up to 53.9 µM), inactives show top-dose GFP activation, actives largely listed as activators | 280,000 compounds, 0.2% hits | AID 1865; further: % of control where 0% means no effect; nearly all actives have a fitted effect of over 60% in size
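Derepression of a silenced CMV-GFP reporter in murine LDR cells is scored by enumerating GFP-positive cells with a laser-scanning microplate cytometer after 30 hours of treatment at 37 C.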
ClpP mod – qHTS Assay for Activators of ClpP | AID 651965, 2013 | purified B. subtilis ClpP, FRET peptide cleavage, 20 min | 340,000 compounds, 1.9% hits | Potency, µM (highest dose often 57.5 µM), without a hit: top-dose activity change, negative = active; active means well fitted falling curve with a large enough effect; inconclusive means small, poorly fitted or top-dose-only effect; inactive means no such curve, though single readings can be large or run the other way; further: the source files actives as falling curves though it sought activators and does not explain the sign; nearly all actives have a fitted effect of over 65% in size
Target sequence (P80244 whole entry, looked up): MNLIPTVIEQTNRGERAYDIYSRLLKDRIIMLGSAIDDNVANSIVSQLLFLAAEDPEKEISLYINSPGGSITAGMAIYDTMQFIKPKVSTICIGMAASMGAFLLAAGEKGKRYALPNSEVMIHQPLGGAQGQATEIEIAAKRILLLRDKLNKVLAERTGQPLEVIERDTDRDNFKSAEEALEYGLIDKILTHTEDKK
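FRET quenching reversal measured ClpP activation: 10 microg/mL B. subtilis ClpP at pH 8 with the FRET-FV decapeptide, read at 430 nm after 320 nm excitation. The 20-min minus 0-min signal was scaled between DMSO/no-enzyme wells and ADEP (5.8 microM final).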
PINK1 expr mod – changes PINK1 expression; PINK1 immunofluorescence, high-content cytometry, 24 h; Potency, µM (highest dose often 76.6 µM), without a hit: top-dose activation (PINK1 increase), hits mostly activators; 410,000 compounds, 0.2% hits; active means well fitted activation curve with a large enough effect; inconclusive means small, poorly fitted or top-dose-only effect; cell line not stated here; further: % of control where 0% means no effect; nearly all actives have a fitted effect of over 65% in size
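Measures PINK1 amount and localization on or inside mitochondria by immunofluorescence. Stable cells get compounds at 5 concentrations for 24 hours before fixation and staining; CCCP controls included.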
Sfp inh – Sfp phosphopantetheinyl transferase inhibition | Q9F4F7 | Biochemical Sfp PPTase activity, qHTS | Potency, µM, inactives show largest response in the series, negative = inhibition, usual class: inhibitors | 310,000 compounds, 3.5% hits | AID 1490;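 further: the enzyme is Sfp with the accession as filed and its product quenches rhodamine fluorescence; 0% = enzyme reaction without inhibitor and -100% = no enzyme wells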
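With Hepes-Na pH 7.6 buffer containing 10 mM MgCl2, Sfp (15 nM) modified BHQ-2-YbbR (12.5 uM) using rhodamine-CoA (5 uM). Two reads 30 minutes apart at 525/598 nm yielded each well's rate.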
Gal4-VP16 FLuc – counter-screen for ROR gamma inhibitors: Gal4-VP16 reporter; Drosophila S2 Gal4-VP16 UAS-luciferase, luminescence, 20 h; AID 2546; 310,000 compounds, 3.5% hits; Potency, µM (top dose mostly 53.6 µM), inactives show at the top dose activity, negative = inhibition, usual class: inhibitors;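 further: Gal4-VP16 expression switched on by copper sulfate through the metallothionein promoter; on the % scale 0 is the no-effect control and ±100 the full control effect; nearly all actives have a fitted effect of over 50% in size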
RORgamma inh – ROR gamma (mouse) transcription inhibition; 310,000 compounds, 5.4% hits; P51450; Potency, µM (series often up to 53.6 µM), for inactives: top-dose activity change, negative = inhibition, most hits filed as inhibitors; Drosophila S2 Gal4-RORgamma UAS-luciferase reporter, 20 h; further: on the % scale 0 is the no-effect control and ±100 the full control effect; nearly all actives have a fitted effect of over 60% in size
Target sequence (P51450 whole entry, looked up, the tested form may be a part): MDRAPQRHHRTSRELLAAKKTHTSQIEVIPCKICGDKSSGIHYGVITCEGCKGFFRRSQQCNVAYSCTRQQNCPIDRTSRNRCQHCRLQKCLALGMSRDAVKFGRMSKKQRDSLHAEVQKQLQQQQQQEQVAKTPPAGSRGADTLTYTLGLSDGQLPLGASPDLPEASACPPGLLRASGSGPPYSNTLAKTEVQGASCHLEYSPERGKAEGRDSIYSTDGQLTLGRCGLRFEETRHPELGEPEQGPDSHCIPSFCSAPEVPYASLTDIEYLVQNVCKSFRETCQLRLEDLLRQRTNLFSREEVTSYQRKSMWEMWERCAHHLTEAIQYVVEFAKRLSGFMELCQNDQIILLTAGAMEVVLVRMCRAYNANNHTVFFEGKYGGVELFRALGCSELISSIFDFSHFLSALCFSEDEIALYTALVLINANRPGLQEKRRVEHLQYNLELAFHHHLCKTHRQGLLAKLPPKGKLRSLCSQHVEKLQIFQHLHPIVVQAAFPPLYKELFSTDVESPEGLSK
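ROR gamma transcriptional activity was tracked as Gal4-UAS luciferase output in stably transfected Drosophila Schneider cells, with compound added 1 hr before 700 uM copper sulfate induction and a 20 hr ambient-temperature incubation.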
An asterisk follows results filed as active; ? = inconclusive; . = not tested or not shown; [ ] = remark or other dose. Unless noted, the call rests on the fitted dose curve; in most records, active means well fitted curve in the direction sought with a large enough effect; inconclusive means small, poorly fitted or top-dose-only effect, or another doubt; inactive means no such curve, though single readings can be large; an effect the other way counts as inactive or inconclusive. Potency means the concentration at half of the fitted maximal effect.

SMILES	Epigenetic derep	ClpP mod	PINK1 expr mod	Sfp inh	Gal4-VP16 FLuc	RORgamma inh
Cc1ccc(SCc2nnc(NC(=O)c3ccccc3)s2)cc1	6.0%	-3.5%	-1.6%	5.7%	10.8%	-5.2%
CC/C(=C/c1sc2ccc(C)cc2[n+]1CCCS(=O)(=O)[O-])SC	-0.3%	.	1.4%	50.1µM*	-11.9%	-18.0%
CN(c1ccccc1)P(=O)(N(C)c1ccccc1)N(C)c1ccccc1	2.3%	0.9%	15.8µM*	14.5%	?	?
CNC(=S)NNC(=O)c1cccc(C(F)(F)F)c1	0.1%	2.5%	-5.2%[38.3 µM]	-2.9%	-6.2%[0.365 µM]	11.2µM*
CC1=C(C(=O)Nc2ccccc2)C(c2ccc(C)o2)n2c(s/c(=C\c3ccco3)c2=O)=N1 (stereo unspecified)	0.0%	2.0%	7.2%	50.1µM*	-0.4%	7.6%
CCN(C(=O)COC(=O)c1ccc(OCc2c(C)noc2C)cc1)c1ccccc1	-1.0%	25.1µM*	1.8%	0.4%	15.5%	24.1%
COc1ccc(-c2cc(C(=O)N3CCc4c(cnc(C)c4CNC(=O)c4ccsc4)C3)[nH]n2)cc1	.	.	1.1%	.	.	.
O=C(CC1SC(=O)N(c2ccccc2)C1=O)Nc1cccc2ccccc12 (stereo unspecified)	3.2%	.	5.2%	20µM*	3.8%	-28.2%
Cc1ccc2c(c1)c1n[nH]c(=S)nc1n2CCc1ccccc1	.	0.9%	?	-8.1%	?	3.98µM*
Cc1cc(C)c2c(CC(=O)Nc3c(C(=O)c4ccc(F)cc4)oc4ccccc34)coc2c1	-1.0%	-0.6%	0.1%	.	.	.
COc1ccccc1-c1ccnc(-n2ncc(C(=O)NCCc3ccccn3)c2C)n1	.	.	0.1%	.	.	.
O=C(CC(C(=O)O)n1ccnc1)c1ccc(Cl)cc1 (stereo unspecified)	.	0.7%	0.4%	.	.	.
CN(C)c1ccc(/C=C/c2ccnc3ccc(Br)cc23)cc1	.	2.3%	6.4%	.	.	.
COc1cc2c(cc1OC)C(COc1ccc3c(C)cc(=O)oc3c1)N(C(=O)c1ccc(C)c(C)c1)CC2 (stereo unspecified)	0.3%	4.4%	0.0%	.	.	.
Cc1cccc(OCCOCCn2c(-c3ccc(Cl)cc3)nc3ccccc3c2=O)c1C	6.2%	-20.7%	2.3%	.	.	.
Cn1cc(CN(Cc2ccccc2)C[C@@H]2CCC(=O)N2)c(-c2ccccc2F)n1	-0.2%	.	0.6%	21.2%	-1.3%	0.3%
CCOC(=O)c1c(NC(=S)Nc2ccc(Cl)cc2)sc2c1CCN(C)C2	4.5%	8.4%	19.1%	?	-12.1%	1.6%
Cc1[nH]n(-c2ccccc2)c(=O)c1C=Nc1ccc2[nH]c(=O)[nH]c2c1	?	-3.0%	35.5µM*	10.4%	0.9%	5.5%
CCOc1ccc(NC(=O)CC2C(=O)N(c3ccccc3)C(=O)N2C2CCCC2)cc1 (stereo unspecified)	5.4%	1.8%	-0.1%	.	.	.
OC1OC[C@H](O)[C@H](O)[C@H]1O (stereo partly specified)	.	.	.	15.4%	-7.5%	2.9%
COCCn1c(SCC(=O)c2ccc(OC)cc2)nc2cc(C(=O)NC3CCCC3)ccc2c1=O	-1.5%	-0.6%	0.1%	.	.	.
Cc1[nH]c2ccc(-c3n[nH]c(=S)n3-c3ccc(Br)cc3)cc2c1C	-1.1%	.	3.4%	12.8%	-7.5%	7.94µM*
Cc1cc(/C=C2/C(=O)NN(c3ccccc3)C2=O)c(C)n1-c1ccc(O)cc1	0.1%	1.4%	1.1%	4.4%	3.98µM*	14.1µM*
CCCCNc1nc(Oc2ccc(OCCC)nn2)nc(N(C)C)n1	-2.3%	2.2%	3.7%	.	.	.
Cc1ccc(C2(COC(=O)C(C)C)CO2)c(OC(=O)C(C)C)c1 (stereo unspecified)	1.1%	-0.5%	0.1%	1.2%	8.91µM*	-7.3%
SMILES	Epigenetic derep	ClpP mod	PINK1 expr mod	Sfp inh	Gal4-VP16 FLuc	RORgamma inh
O=C(CSc1nc2ncccc2o1)Nc1cccc(C(F)(F)F)c1	0.0%	6.1%	-1.0%	.	.	.
CC(Oc1ccc(Cl)cc1)C(=O)NNC(=S)NC(=O)c1ccco1 (stereo unspecified)	0.0%	-2.1%	-1.1%	-4.6%	?	12.6µM*
O=C1CC(N2CCCN(C3CC(=O)N(c4ccc(F)cc4)C3=O)CC2)C(=O)N1c1ccc(F)cc1 (stereo unspecified)	16.8%	-23.1%	-2.4%	0.7%	?	17.8µM*
CCOC(=O)c1cc2c(=O)n3ccccc3nc2n(Cc2ccco2)c1=NC(=O)c1ccc(OC)cc1OC	0.2%	0.4%	0.4%	44.7µM*	-5.0%	-5.0%
Cn1c2c(c3cnc4cc(Cl)ccc4c31)CNCC2	.	-4.7%	-0.5%	.	.	.
CC1CCN(C(=S)NC(=O)c2ccc(F)cc2)CC1	.	-9.3%	4.0%	.	.	.
CC1CCN(C(=O)Cn2c(-c3cccs3)cc3cc(Cl)ccc32)CC1	-1.2%	35.5µM*	-1.2%	.	.	.
O=C1c2ccccc2CN2C(=O)c3ccccc3CN12	.	-0.7%	2.8%	17.3%	-5.5%	20.8%
CN(C)c1nc(SCc2ccccc2Cl)nc2c1CCCC2	-5.8%	-14.9%	-0.4%	1.9%	7.1%[0.365 µM]	7.94µM*
CC(NC(=O)COC(=O)c1ccc([N+](=O)[O-])s1)c1ccccc1 (stereo unspecified)	-1.0%	-9.8%	0.6%	7.6%	-25.2%	11.2µM*
Cc1cccc(NC(=S)/N=C(\N)Nc2nc(C)c3ccccc3n2)c1	-1.8%	0.5%	1.8%	3.1%	5.01µM*	2.24µM*
O=C(NC1CCCC1)C(c1ccncc1)N(C(=O)c1csnn1)C1CCCC1 (stereo unspecified)	1.0%	0.5%	-0.5%	56.2µM*	10.1%	40.3%
O=C(CC(=O)c1c(F)cccc1Cl)c1ccccc1O	.	-10.3%	-0.4%	8.8%	11.2µM*	20µM*
CCc1ccc(NCc2cc3cc4c(cc3n(CC(=O)Nc3ccccc3C)c2=O)OCCO4)cc1	5.7%	3.7%	-1.0%	.	.	.
CC1(C)CC(=O)C(C(c2ccc(Br)cc2)C2C(=O)CC(C)(C)CC2=O)C(=O)C1	.	.	1.7%	2.8%	-0.8%	-6.6%
O=[N+]([O-])c1cc([N+](=O)[O-])c2cc3ccccc3nc2c1	.	.	19.8%	-5.9%	2.82µM*	3.16µM*
CC1CCN(C(=S)c2ccccc2O)CC1	1.1%	4.3%	0.9%	28.2µM*	-1.1%	-42.9%
CCOC(=O)c1[nH]c2ccc(C)cc2c1NC(=O)CN1CCCCC1	0.9%	31.6µM*	0.8%	14.8%	2.8%	-31.3%
Cc1cc(C)c(NC(=S)N(CCN(C)C)C(C)c2cccnc2)c(C)c1 (stereo unspecified)	2.3%	15.8µM*	-1.3%	-18.8%	-2.2%[10 µM]	-42.8%
N#C/C(=C\c1cccc(O)c1)C(=O)N1CCCCC1	.	.	0.1%	6.0%	-27.1%	5.6%[1.91 µM]
COc1ccc(C(=O)c2sc(Nc3ccccc3)c(C(=O)Nc3ccc(OC)c(OC)c3)c2N)cc1	2.9%	-0.8%	?	-18.0%	-89.5%	?
COCCNC(=O)CCn1c(=O)c2cc(OC)c(OC)cc2n(CC(=O)Nc2ccc(F)c(Cl)c2)c1=O	7.3%	4.0%	-1.0%	.	.	.
